Measurements as given in PubChem BioAssay (NCI).
About 83,000 compounds went through this panel and 20% of them were active in at least one assay; those are over-represented in the sample as a whole.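 Cells were grown in 96-well plates and exposed to the test compound at a single concentration for 48 hours; results are reported as percent growth, with values below 10 considered active.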 The source made the active and inactive calls.

Columns and labels:
Assay in all cases: NCI-60 one-dose screen, 48 h (100 = growth as untreated, 0 = no growth, -100 = all killed)
Conditions in all cases: 10 µM unless noted
[1] = system: HCT-15 colon
[2] = system: HT29 colon
[3] = system: SNB-75 CNS
[4] = system: SNB-19 CNS
[5] = system: U251 CNS
[6] = system: PC-3 prostate
[7] = system: SK-MEL-5 melanoma
[8] = system: UACC-62 melanoma
[9] = system: LOX IMVI melanoma
[10] = system: SK-MEL-28 melanoma
[11] = system: SK-MEL-2 melanoma
[12] = system: EKVX NSCLC
[13] = system: SN12C renal
[14] = system: UO-31 renal
[15] = system: TK-10 renal
[16] = system: ACHN renal
[17] = system: CAKI-1 renal
[18] = system: A498 renal
[19] = system: CCRF-CEM leukemia
[20] = system: MOLT-4 leukemia

Measured: growth

Fc1ccc2c(-c3cncn3CCc3ccccc3)c[nH]c2c1
inactive: [1] 95.7% | [2] 85.4% | [3] 47.7% | [4] 85.1% | [5] 91.9% | [6] 86.8% | [7] 90.2% | [8] 73.3% | [9] 94.8% | [10] 98.8% | [11] 94.1% | [12] 79.4% | [13] 77% | [14] 68.1% | [15] 135% | [16] 96.7% | [17] 75.2% | [18] 64.1% | [19] 79.4% | [20] 91.2%

CCc1c2c(nc3ccc(OCc4ccc(B(O)O)cc4)cc13)-c1cc3c(c(=O)n1C2)COC(=O)[C@]3(O)CC
active: [2] 3.65% | [3] -7.42% | [4] 8.1% | [5] -12% | [7] -67.5% | [8] -25.1% | [9] -47.8% | [11] 7.66% | [13] 6.55% | [14] -15.8% | [16] -12.6% | [17] -21% | [18] -58.4% | [19] 4.37% | [20] -5.64%
inactive: [1] 18% | [6] 24.4% | [10] 36% | [12] 25.4% | [15] 27.5%

COc1cc2c3c(c4c5ccccc5[nH]c4c2c(OC)c1OC)C(=O)N(CCN1CCOCC1)C3=O
inactive: [1] 50% | [2] 34.2% | [3] 86.4% | [4] 51.9% | [5] 51.8% | [6] 48.4% | [7] 54.7% | [8] 43.3% | [9] 45% | [10] 99.2% | [11] 73.9% | [12] 91.2% | [13] 47.8% | [14] 52.4% | [15] 76.2% | [16] 35.2% | [17] 40.9% | [18] 54.1% | [19] 23.1%
active: [20] 6.55%

C=CCn1c(-c2ccc(-c3nc4ccc(C)cc4[nH]3)cc2)n[nH]c1=S
inactive: [1] 99.2% | [2] 105% | [3] 104% | [4] 102% | [5] 101% | [6] 101% | [7] 89.5% | [8] 95.8% | [9] 98.3% | [10] 100% | [11] 112% | [12] 94.5% | [13] 96.4% | [14] 89.7% | [15] 133% | [16] 99.6% | [17] 93.6% | [18] 94.5% | [19] 87.3% | [20] 96.9%

CCCN1[C@@H]2CC[C@H]1/C(=C\c1ccc(OC)c(OC)c1)C(=O)/C2=C/c1ccc(OC)c(OC)c1
inactive: [1] 41.6% | [2] 30% | [3] 61.1% | [4] 56.7% | [5] 40.7% | [6] 44.3% | [7] 18.1% | [8] 32% | [9] 32.5% | [10] 73.2% | [11] 53.6% | [12] 37.7% | [13] 49.9% | [14] 33.6% | [15] 67.2% | [16] 47.3% | [17] 45.9% | [18] 23.6% | [19] 30.6% | [20] 29.5%

CCOC(=O)c1cc(C(=O)c2ccc(OC)c(OC)c2)n2c1ccc1ccccc12
inactive: [1] 84.5% | [2] 103% | [3] 48.5% | [4] 94% | [5] 96.2% | [6] 81.7% | [7] 89.8% | [8] 74.3% | [9] 85.1% | [10] 106% | [11] 104% | [12] 76.1% | [13] 83.7% | [14] 58.4% | [15] 154% | [16] 91% | [17] 64.6% | [18] 97.1% | [19] 94% | [20] 89.6%

O=C1Nc2ccccc2/C1=C\c1c(-c2ccc(F)cc2)nc2ccccn12
inactive: [1] 58.2% | [2] 58.7% | [3] 71.3% | [4] 77.7% | [5] 93.3% | [6] 62.5% | [7] 58% | [8] 65.1% | [9] 68.3% | [10] 87.2% | [11] 75.5% | [12] 45.6% | [13] 82.5% | [14] 41% | [15] 109% | [16] 54.9% | [17] 44.3% | [18] 70.8% | [19] 67.9% | [20] 57%

O=C(CCN1CCCC1)c1ccc([N+](=O)[O-])cc1
inactive: [1] 100% | [2] 101% | [3] 84% | [4] 116% | [5] 98.4% | [6] 99.8% | [7] 101% | [8] 105% | [9] 102% | [10] 104% | [11] 111% | [12] 97.5% | [13] 106% | [14] 87.3% | [15] 101% | [16] 106% | [17] 97.3% | [18] 92.9% | [19] 103% | [20] 113%

C[C@H]1[C@H](C)CC[C@]2(C(=O)Nc3ccc4ncccc4c3)CC[C@]3(C)C(=CC[C@@H]4[C@@]5(C)CCCNC(C)(C)[C@@H]5CC[C@]43C)[C@H]12
active: [1] -83.7% | [2] -88.5% | [4] -59.6% | [5] -86.3% | [6] -4.73% | [7] -18.8% | [8] -74.5% | [9] -89.7% | [10] -67.3% | [13] -86.1% | [14] -76.5% | [16] -75.1% | [19] -25.5% | [20] -47.9%
inactive: [3] 78.2% | [11] 90.5% | [12] 76.6% | [15] 102% | [17] 26.7% | [18] 98.3%

OCc1cnc2ccccc2c1NC1CCCCCC1
inactive: [1] 98.4% | [2] 92.1% | [3] 91.4% | [4] 94.4% | [5] 92.6% | [6] 82.2% | [7] 59.7% | [8] 81.7% | [9] 89.2% | [10] 102% | [11] 100% | [12] 78.7% | [13] 93.8% | [14] 67.1% | [15] 96.2% | [16] 92.3% | [17] 73.1% | [18] 79.4% | [19] 85.1% | [20] 91.5%

NS(=O)(=O)c1ccc(CCN2C(=O)C=CC2=O)cc1
inactive: [1] 99.3% | [2] 97.2% | [3] 99.3% | [4] 107% | [5] 104% | [6] 100% | [7] 104% | [8] 104% | [9] 97% | [10] 107% | [11] 98.2% | [12] 102% | [13] 110% | [14] 84.5% | [15] 89.7% | [16] 102% | [17] 94.8% | [18] 106% | [19] 99% | [20] 97.4%

NS(=O)(=O)c1ccc(CCn2c(SCC(=O)c3ccc(Cl)cc3)nc3ccccc3c2=O)cc1
inactive: [1] 98.2% | [2] 102% | [3] 90.2% | [4] 102% | [5] 109% | [6] 98.2% | [7] 104% | [8] 98.9% | [9] 96.8% | [10] 113% | [11] 107% | [12] 98.9% | [13] 101% | [14] 84.5% | [15] 97.2% | [16] 99.9% | [17] 89.7% | [18] 99.2% | [19] 97.8% | [20] 97.6%

CCOC(=O)c1nc2c3ccccc3ccn2c1C(=O)OCC
inactive: [1] 99.7% | [2] 105% | [3] 36.8% | [4] 89.2% | [5] 105% | [6] 110% | [7] 98.2% | [8] 87.5% | [9] 98.6% | [10] 113% | [11] 112% | [12] 76.9% | [13] 95.4% | [14] 96.4% | [15] 102% | [16] 99.5% | [17] 94.8% | [18] 109% | [19] 96.1% | [20] 95.4%

COc1ccc(OC)c(CCn2cncc2-c2c[nH]c3ccccc23)c1
active: [3] 3.33%
inactive: [1] 71.4% | [2] 86.6% | [4] 85.1% | [5] 87.8% | [6] 71.4% | [7] 49.7% | [8] 59.2% | [9] 79.6% | [10] 90.3% | [11] 73.5% | [12] 64.8% | [13] 72% | [14] 46.6% | [15] 149% | [16] 76.7% | [17] 66.7% | [18] 61.8% | [19] 68.1% | [20] 75.3%

Cc1ccc(C(=O)/C(=C\c2ccc([N+](=O)[O-])cc2)S(=O)Cc2ccc(Cl)cc2)cc1 (stereo not given)
active: [2] -51.1% | [5] 9.49% | [6] 6.38% | [8] 5.87% | [9] -26.5% | [13] -15.6% | [14] 3.42% | [19] 4.88% | [20] 7.82%
inactive: [1] 10.8% | [3] 75.5% | [4] 46.8% | [7] 78.5% | [10] 46.6% | [11] 72.7% | [12] 82.4% | [15] 50.3% | [16] 12.7% | [17] 59.7% | [18] 77.6%
